# Source: PubChem
# Hits are enriched below; roughly 6.9% of the tested compounds scored in any of these assays.
# KB-V1 cytotox: KB-V1 MDR subline cytotoxicity; KB-V1 MDR cells viability, CellTiter-Glo, 72 h; Potency, µM (series often up to 46.1 µM), actives largely listed as cytotoxic; actives 3.4% (n = 400,000); also: potency is read from the fitted curve at half-maximal effect; % is scaled to controls: 0 for no effect and ±100 for the full control effect; nearly all actives have a fitted effect of over 60% in size
#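 Drug-selected KB-V1 cells, grown in DMEM lacking phenol red with 10% FBS, receive compound titrations; after three days at 37 degrees C, surviving cell ATP is quantified by CellTiter-Glo luminescence and responses normalized and curve-fitted.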
# Giardia killer: Giardia lamblia killing. Giardia lamblia trophozoite viability. actives 0.15% (n = 340,000). activity change, % at 7.66 µM, hits read low. AID 540267; in the data active = activity change below about -80%; inconclusive = between about -30% and that limit;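 also: parasites exposed to compound for two days anaerobically before the ATP read; % is scaled to controls: 0 for no effect and ±100 for the full control effect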
#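 Anaerobic 48 hrs incubation at 37 deg C of 100 trophozoites/well with test compounds; ATPLite 1-Step luminescence, 15-30 min RT, reports cellular ATP as viability.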
# MCF10A rereplic: DNA re-replication induction in MCF 10a cells | actives 2.9% (n = 350,000) | MCF 10A DNA re-replication, Hoechst nuclear intensity, 48 h | Potency, µM (titrated, usually from 46.1 µM), without a hit: at the highest dose activity, positive = re-replication, usual class: activators; also: potency is read from the fitted curve at half-maximal effect; % of control where 0% means no effect; nearly all actives have a fitted effect of over 50% in size
# SW480 rerep: induces DNA re-replication in SW480 colon adenocarcinoma cells; SW480 DNA re-replication, Hoechst DNA content imaging, 48 h; Potency, µM (top dose mostly 46.1 µM), for the others: at the highest dose re-replication activation, usual class: activators; actives 1.8% (n = 340,000); AID 624297; also: potency is read from the fitted curve at half-maximal effect; % of control where 0% means no effect; nearly all actives have a fitted effect of over 55% in size
#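 Treated cells incubate 48 hr (37 C, 5% CO2), are stained 40 min with Hoechst, and nuclear fluorescence is enumerated; a rise in nuclei with high DNA signal marks re-replication.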
# S-ASM inh: inhibitors of human secretory acid sphingomyelinase | P17405 | placental ASM, HMU-PC fluorogenic substrate, 60 min | Potency, µM (highest dose often 57.5 µM), without a hit: top-dose activity change, negative = inhibition, most hits filed as inhibitors | AID 504937 | actives 0.006% (n = 340,000); also: potency is read from the fitted curve at half-maximal effect
# Target sequence (P17405 47-631 limits assumed): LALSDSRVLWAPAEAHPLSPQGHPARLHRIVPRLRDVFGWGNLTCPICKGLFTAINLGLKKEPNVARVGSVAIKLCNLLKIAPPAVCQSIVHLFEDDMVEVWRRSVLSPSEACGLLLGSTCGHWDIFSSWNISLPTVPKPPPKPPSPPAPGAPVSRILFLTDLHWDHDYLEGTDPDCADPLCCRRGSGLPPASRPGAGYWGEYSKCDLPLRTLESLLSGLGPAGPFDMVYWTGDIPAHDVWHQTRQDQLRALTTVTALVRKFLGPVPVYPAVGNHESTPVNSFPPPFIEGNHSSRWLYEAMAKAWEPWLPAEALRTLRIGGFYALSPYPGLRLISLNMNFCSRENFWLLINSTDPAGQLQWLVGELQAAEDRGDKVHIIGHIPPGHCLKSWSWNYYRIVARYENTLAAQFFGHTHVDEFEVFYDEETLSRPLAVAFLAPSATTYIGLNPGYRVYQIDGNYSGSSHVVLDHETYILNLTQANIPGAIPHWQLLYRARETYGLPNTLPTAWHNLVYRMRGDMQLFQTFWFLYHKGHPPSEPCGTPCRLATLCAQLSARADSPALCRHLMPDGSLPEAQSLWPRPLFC
#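 qHTS format. ASM enzyme prepared from human placenta hydrolyses the fluorogenic substrate HMU-PC0 (9 uM final) over 60 min at 37 °C after a 10 min compound preincubation.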
# KB-3-1 tox: kills parental KB-3-1 adenocarcinoma cells; actives 1.4% (n = 400,000); KB-3-1 viability, CellTiter-Glo ATP luminescence, 72 h; Potency, µM (highest dose often 46.1 µM), actives largely listed as cytotoxic; also: potency is read from the fitted curve at half-maximal effect; % is scaled to controls: 0 for no effect and ±100 for the full control effect; nearly all actives have a fitted effect of over 60% in size
#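 Cytotoxicity in the drug-sensitive parental line KB-3-1 was scored as loss of CellTiter-Glo luminescence following 72 h incubation with compound. Values come from curve fitting of normalized concentration-response data.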
# An asterisk follows results filed as active; i = inactive; u = inconclusive; x = no result given; ! = not active in a repeat; [ ] = remark or other dose. Unless noted, calls follow the shape of the dose curve; as a rule, active = well fitted curve in the direction sought with a large enough effect; inconclusive = small, poorly fitted or top-dose-only effect, or another doubt; inactive = no such curve, though single readings can be large; an effect the other way counts as inactive or inconclusive.
SMILES,KB-V1 cytotox,Giardia killer,MCF10A rereplic,SW480 rerep,S-ASM inh,KB-3-1 tox
COc1ccc(CSCC(=O)NCCC(C)C)cc1,i,-10.8,5.2%,-3.7%,6.5%,i
Cc1cc(=O)[nH]c(-c2ccc(C(F)(F)F)cc2)n1,i,-29.3,-0.7%,-6.9%,0.8%,i
O=C1CC(c2ccccc2)CC(O)=C1C=NC1CCCCC1 (configuration not stated),6.51µM*,4.2,-2.2%,8.2%,-0.7%,i
CNc1cc2c(cc1S(=O)(=O)Nc1ccc(C)c(C)c1)CCC(=O)N2,i,x,x,x,x,i
OCC1(CCc2ccccc2)CCCN(CCCc2ccccc2)C1 (configuration not stated),i,-2.9,17.4%,-1.7%,-1.3%,i
OCc1nc2ccccc2n1CC(O)Cn1ccc2ccccc21 (configuration not stated),20.6µM*,13.2,5.5%,-2.7%,-5.7%,u
CCOC(=O)c1c(-c2ccccc2)csc1NC(=O)CSc1ccccc1,18.4µM*,-1.4,9.4%,-1.0%,-3.5%,i
Cc1cc(N2CCOCC2)nc2ccc(NC(=O)CCC(=O)N3CCN(c4ccccc4)CC3)cc12,i,18.3,0.7%,-5.6%,i,i
CNCCCCOc1ccc(C(C)(C)C)cc1Cl,u,-2.3,-1.2%,-30.1%,5.1%,u
COc1cccc(N2CCN(C(=O)c3oc4ccccc4c3NC(=O)Cc3ccc(OC)c(OC)c3)CC2)c1,i,-6.2,8.8%,9.9%,-5.5%,i
CC1CC(C)CN(S(=O)(=O)c2ccc(C(=O)Nc3nnc(C4CC4)o3)cc2)C1 (configuration not stated),5.17µM*,-20.8,18.0%,16.6%,-1.4%,u
c1ccc(-c2noc(-c3ccno3)n2)nc1,i,19.2,-1.6%,1.3%,1.4%,i
CN1CCN(C(=O)c2cccc(-c3cnc4cnc(-c5ccccc5Oc5ccccc5)cn34)c2)CC1,7.31µM*,x,x,x,x,u
COc1cccc(-n2nnnc2S(C)(=O)=O)c1,u,4.5,4.61µM*,u,6.9%,u
Cn1nnnc1Sc1ncnc2scc(-c3cccs3)c12,u,-13.6,10.3µM*,u,-6.0%,u
CC1=C/C(=N\OS(=O)(=O)c2ccccc2)C(C)=CC1=O,5.8µM*,18.4,3.98µM*,4.11µM*,-6.2%,13µM*
c1ccc(COCCN2CCN(CCOCc3ccccc3)CC2)cc1,23.1µM*,-10.4,-1.0%,-1.7%,-1.1%,i
O=C(NC1=NCCS1)c1cccc(N2C(=O)c3ccccc3C2=O)c1,u,-19.2,6.51µM*,-39.8%,-1.8%,i
Cc1ccc(-n2nnc3c(SCC(=O)NCc4ccco4)ncnc32)cc1,u,-1.1,23.1µM*,7.7%,-9.1%,u
O=C(NC1CCCCC1)C(c1ccnc2ccccc12)n1c(=O)c(-c2ccccc2)nc2ccccc21 (configuration not stated),23.1µM*,x,x,x,x,18.4µM*
Cc1ccsc1/C=C1\SC(N2CC(C)OC(C)C2)=NC1=O (configuration not stated),18.4µM*,5.2,-37.9%,1.6%,-9.6%,u
CCCNC(=O)c1ccc(N2CCC3(CC2)CC(c2ccccc2)=NO3)c([N+](=O)[O-])c1,i,-3.3,2.5%,2.7%,-15.0%,u
CC(C)C[C@@H]1NC(=O)[C@H](Cc2ccccc2)N(C)C(=O)[C@H](C)NC(=O)c2ccccc2NC(=O)[C@H](Cc2ccc(O)cc2)N(C)C1=O,i,-16.4,2.5%,-39.8%,-12.6%,i
Cc1cc(Nc2nc3ccccc3c3nnc(C)n23)ccc1Br,i,x,x,x,x,i
Cc1cccc(Cn2c(-c3ccccc3)nc3ccccc32)c1,i,x,x,x,x,u
SMILES,KB-V1 cytotox,Giardia killer,MCF10A rereplic,SW480 rerep,S-ASM inh,KB-3-1 tox
O=C(COc1ccc(Cl)cc1)Nc1ccc(N2CCN(C(=O)c3ccco3)CC2)cc1,13µM*,-1.5,u,13.6%,-6.3%,u
c1ccc(C2[C@H]3CN(Cc4cccnc4)[C@H](c4ccccc4)C34CC2(c2cccnc2)C4)cc1 (some centres not stated),20.6µM*,-1.8,u,-12.4%[9.22 µM],3.3%,u
COc1cc2ncnc(NCc3cccc(F)c3F)c2cc1OC,i,-8.4,-7.9%,-7.8%,-1.5%,i
CCNC(=S)N1CCN(S(=O)(=O)c2cccc(C(F)(F)F)c2)CC1,23.1µM*,13.0,4.4%,-1.1%,-0.3%,i
O=C(NN=Cc1cccc2ccccc12)C(=O)NN=Cc1cccc2ccccc12,i,-2.0,2.31µM*,u,31.5%,u
CCCN(Cc1cccs1)C(=O)Nc1ccc(Br)cc1F,u,x,x,x,x,i
CCc1nn(CC(=O)Nc2ccc(C)cc2C)c(=O)c2cc3sccc3n12,i,x,x,x,x,i
C#CCCc1ccccc1/C=[N+](/C)[O-],i,-6.6,-8.8%,-4.1%,9.5%,i
Cc1cc2oc(=O)c(CC(=O)O)c(C)c2c2occ(-c3ccc(F)cc3)c12,i,x,x,x,x,i
COC(=O)C1=C(C)N(CCc2ccccc2)C(=O)C1(NS(=O)(=O)c1ccc(NC(C)=O)cc1)C(F)(F)F (configuration not stated),i,-4.4,14.6µM*,3.26µM*,6.2%,i
Cc1ccc(S(=O)(=O)NCCC(=O)NC2CCCCCC2)cc1,i,-6.6,-7.9%,15.3%,1.2%,i
CCOc1nc(NC(=O)NS(=O)(=O)Oc2ccccc2)nc(-c2ccccc2)n1,i,x,x,x,x,i
O=C(Cn1c(=O)n(-c2ccc(F)cc2)c(=O)c2sc3ccccc3c21)N1CCCC1,i,x,x,x,x,i
Cc1noc(C(=O)Nc2sc3c(c2C#N)CCC3)c1Cl,i,5.5,0.0%,-8.4%,-4.7%,u
O=C(Nc1ccc(NC(=O)c2ccc([N+](=O)[O-])o2)cc1Cl)c1ccco1,i,-92.4*,9.2µM*,2.06µM*,-4.2%,18.4µM*
COc1ccc(Cl)cc1NC(=O)CCS(=O)(=O)c1ccc(C)cc1,i,12.6,0.7%,-1.1%,5.8%,i
COc1ccc(C(c2nnnn2Cc2ccccc2)N2CCN(C(=O)c3ccco3)CC2)cc1 (configuration not stated),i,3.9,0.2%,2.4%,-0.3%,i
CCS(=O)(=O)N1Cc2ccccc2CC1C(=O)Nc1nnc(C2CC2)s1 (configuration not stated),u,-5.0,1.4%,-1.3%,0.3%,i
CCCNC(=S)N(Cc1ccccc1)Cc1nc2ccccc2c(=O)[nH]1,5.17µM*,-9.9,-3.4%,-105.6%,-0.6%,u
CC(O)C(=O)N/N=C/c1cccc2ccccc12 (configuration not stated),u,-1.6,-0.6%,-13.0%,0.7%,u
CCC(COC(=O)Nc1cccc(C)c1)NC(=O)OCC(C)C (configuration not stated),3.66µM*,-3.1,4.5%,-3.9%,-3.4%,i
CSc1ccc(NC(=O)N2CC=C(n3c(=O)[nH]c4ccccc43)CC2)cc1,16.4µM*,-7.9,u,u,-1.7%,16.4µM*
